Laboratory results taken from PubChem BioAssay (Tox21).
Results filed as inconclusive are left out. Where a call stands in place of a potency, no number is given. Activity calls are given as the source filed them. Unless noted, the call rests on the fitted dose curve.

Target: Nuclear receptor ROR-gamma (Homo sapiens) (UniProt P51449)
Assay: qHTS assay to identify small molecule antagonists of the retinoid-related orphan receptor gamma (ROR-gamma) signaling pathway (AID 1159521; active means well fitted inhibition curve with a large enough effect in the repeat runs; further: nearly all actives have a fitted effect of over 50% in size; further: potency means the concentration at half of the fitted maximal effect)
Conditions: Tet-on RORgamma CHO cells, RORE-luciferase, 16 h; series mostly up to 92.4 µM
Outline: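 Tet-on RORγ CHO cells carrying a ROR response element–luciferase reporter were pretreated with compounds for 2 h, then induced with 1 uM (final) doxycycline hyclate for 16 h at 37 C. Antagonism was read as decreased ONE-Glo luminescence.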

Structure (SMILES) | Potency
N#CCNCC#N | inactive
[O]=[Cd] | inactive
Nc1n[nH]c(N)n1 | 15.6 µM (active)
O=CNC(N1CCN(C(NC=O)C(Cl)(Cl)Cl)CC1)C(Cl)(Cl)Cl (stereo unspecified) | inactive
CCC(C)(C)c1cc(-n2nc3ccccc3n2)c(O)c(C(C)(C)CC)c1 | inactive
CCN(Cc1ccc(Cl)nc1)/C(=C/[N+](=O)[O-])NC | inactive
CCC(Cl)[N+](=O)[O-] (stereo unspecified) | inactive

System: not listed separately
Assay: qHTS assay to identify small molecule agonists of the AP-1 signaling pathway - cell viability counter screen (AID 1159525); further: nearly all actives have a fitted effect of over 55% in size
Conditions: ME-180 (cervical carcinoma) AP-1-bla cells viability, ATP luminescence, 5 h; series mostly up to 76.8 µM
Outline: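 Luminescent ATP readout (Cell Titer Glo, 30 min RT), normalised to DMSO and tetra n-octyl ammonium bromide controls. Cells were ME-180 AP-1-bla in 0.5% dialyzed FBS Opti-MEM, with a 5 h, 37 °C compound exposure.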

Structure (SMILES) | Potency | viability change, negative = cytotoxic
CCC(=O)c1ccccc1 | inactive | –
CNC(=O)N(C)c1nc2ccccc2s1 | inactive | –
COc1ccc(C(=O)N2CCCC2=O)cc1 | inactive | –
COC(=O)C(C)Oc1ccc(Oc2ccc(Cl)cc2Cl)cc1 (stereo unspecified) | inactive | –
Clc1ccccc1N1CCNCC1 | inactive | –
Fc1cc(Br)ccc1CBr | inactive | –
CN/C(=N\[N+](=O)[O-])NCC1CCOC1 (stereo unspecified) | inactive | –
CC(C1CC1)C(O)(Cn1cncn1)c1ccc(Cl)cc1 (stereo unspecified) | inactive | –
C[N+](=O)[O-] | inactive | –
Nc1c(Br)cc([N+](=O)[O-])cc1[N+](=O)[O-] | inactive | –
CSc1ccc(C(=O)C(C)(C)N2CCOCC2)cc1 | inactive | –
O=C(Oc1ccc(Br)cc1)N1CCN2CCC1CC2 | inactive | –
COc1cc(OC)nc(NC(=O)NS(=O)(=O)c2ncccc2OCC(F)(F)F)n1 | inactive | –
CCS(=O)(=O)CCSP(=O)(OC)OC | inactive | –
O=C1CN2CCOC2(c2ccccc2Cl)c2cc(Cl)ccc2N1 (stereo unspecified) | inactive | –
O=[N+]([O-])c1ccc(CBr)cc1 | inactive | –
CC1=NNC(=O)N(/N=C/c2cccnc2)C1 | inactive | –

Structure (SMILES) | Potency | viability change, negative = cytotoxic
Cc1cccc(C#N)c1 | inactive | –
C(CCOCC1CO1)COCC1CO1 (stereo unspecified) | inactive | –
CC1=C(C(=O)O)N2C(=O)[C@@H](N)[C@H]2SC1 | – | 19.2% [at 15.8 µM] (inactive)
CC(C)CC#N | inactive | –
Cc1ccccc1CO[C@@H]1C[C@@]2(C(C)C)CC[C@]1(C)O2 | inactive | –
CCOP(=O)(OCC)OP(=O)(OCC)OCC | inactive | –
CC(=O)C(Cl)Cl | inactive | –
CSc1nc(N=[N+]=[N-])nc(NC(C)C)n1 | inactive | –
CC(C(O)c1ccccc1)N(C)C/C=C/c1ccccc1 (stereo unspecified) | inactive | –
N#CCNCC#N | inactive | –
Clc1cccc(N2CCNCC2)c1 | inactive | –
Nc1n[nH]c(N)n1 | inactive | –
O=CNC(N1CCN(C(NC=O)C(Cl)(Cl)Cl)CC1)C(Cl)(Cl)Cl (stereo unspecified) | inactive | –
CCC(C)(C)c1cc(-n2nc3ccccc3n2)c(O)c(C(C)(C)CC)c1 | inactive | –
CCN(Cc1ccc(Cl)nc1)/C(=C/[N+](=O)[O-])NC | inactive | –
CCC(Cl)[N+](=O)[O-] (stereo unspecified) | inactive | –
Cc1cc(C)c(C(=O)P(=O)(C(=O)c2c(C)cc(C)cc2C)c2ccccc2)c(C)c1 | inactive | –
